Holding throughout (experiment): PBM binding z-score (relative to random genomic background probes); higher = stronger binding; sequences stand for … in GC…GCGATTGACAGCGTAGAATGAAGG
The test system of assay [1] is RARb homodimer (NR concentration 270 nM). In a few lines: (§1)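 For binding z-scores, the reference was random background probes on custom Agilent 4×180K protein-binding microarrays. These arrays were incubated 1 h with ligand-free nuclear receptor dimers in PBS pH 7.4, 2% milk, 0.02% Triton X-100, 1 mM DTT, 0.2 mg/mL BSA and 0.4 mg/ml salmon testes DNA. Fluorescence was scanned after antibody detection of each partner (one per run) and regression-normalized.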

For assay [2], the system named is RARg:RXRa (NR concentration 270 nM, RXRa partner concentration 90 nM). Summed up: as §1
Assay [3] concerns RARg homodimer (NR concentration 270 nM). In a few lines: as §1
For assay [4], the system named is RXRa DBDmut IVT, anti-RXR (DBD mutation: RXRa K156A/R161A, NR concentration 90 nM). In a few lines:
as §1

The subject of assay [5] is RXRa homodimer (NR concentration 180 nM). Summed up: as §1
The subject of assay [6] is THRa:RXRa (NR concentration 90 nM, RXRa partner concentration 90 nM). In a few lines:
as §1

Assay [7] has as its system THRa homodimer (NR concentration 90 nM). Summed up:
as §1

Assay [8] has as its system VDR homodimer (NR concentration 270 nM). Summed up: as §1

For the sequence GCAGACAGGTGAAACGGAGGTAACTCAGGGTGGC, the PBM binding z-score in assay [1] was 0.345; in assay [2], 1.4; in assay [3], 0.25; in assay [4], -0.66; in assay [5], 0.757; in assay [6] it was 1.83. The PBM binding z-score was -0.0224 in assay [7] and -0.566 in assay [8].
On to TAGCCTAGGTCATTGGGCCAGTTTAGTACGCATC, for which the PBM binding z-score in assay [1] was 2.94; in assay [2] it was 3.74; in assay [3], 3.68; in assay [4], 1.46; in assay [5], 2.81; in assay [6], 3.03. Besides, the PBM binding z-score is 1 in assay [7] and 1.46 in assay [8].
Take CCGAGTAGGTTATGGGGCCTTCAGGCAACGGTGA: the PBM binding z-score in assay [1] was 0.593; in assay [2] it was 0.0658; in assay [3] it was 0.0449; in assay [4] it was -0.932; in assay [5], 0.358; in assay [6], 0.547. Besides, the PBM binding z-score stood at 0.292 in assay [7] and 0.0348 in assay [8].
Turning to GCTATTAGTTAAAAGGGCAACCGAATGATTCTCG, the PBM binding z-score in assay [1] was found to be 2.21; in assay [2], 1.08; in assay [3], 1.32; in assay [4] it was 0.572; in assay [5] it was 0.904; in assay [6] it was 0.641. Further, the PBM binding z-score in assay [7] was -0.221; in assay [8] it was 0.339.
Regarding ACTATTAGTGGACTTAGGGCAACCGATACGACGC, the PBM binding z-score in assay [1] amounted to 0.427; in assay [2], 0.269; in assay [3], 0.779; in assay [4], 0.397; in assay [5] it was 0.286; in assay [6], 1.17. Further, the PBM binding z-score in assay [7] was determined as 0.136; in assay [8], 0.0269.
Turning to TCAGACAGGTGAAGGTAACTCAGGTACGCAGTCG, the PBM binding z-score in assay [1] was 1; in assay [2] it was 0.581; in assay [3] it was 0.551; in assay [4], 1.37; in assay [5], 0.995; in assay [6], 1.48. Further, the values for the PBM binding z-score in assay [7] and in assay [8] were 0.516 and 0.357, respectively.
On to TCTTGTAGAACAATAGAGGTTAAGAAAGTGCGCT, for which the PBM binding z-score in assay [1] stood at 1.19; in assay [2] it was 0.879; in assay [3], 0.347; in assay [4], 0.757; in assay [5], 1.42; in assay [6], 1.53. Further, the PBM binding z-score is -0.547 in assay [7] and 0.225 in assay [8].

For the origin of these results see the supplement of paper PMC6555819.
